Results: PubChem BioAssay (EPA / NIEHS)
Inconclusive results are not listed. Active and inactive are the calls of the source. How the source made its calls, unless noted: active means hit-call score of the fitted dose curve at least 0.9, where 1 is the maximum; inconclusive means response in the unintended direction; inactive means score below 0.9.

Columns and labels:
[1] = CCTE_Harrill_HTTr_CellCount_MCF7: CCTE's Cell Proliferation Assessment for the High-Throughput Transcriptomics (HTTr) Platform, Harrill Lab (AID 2284012);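 further: cells exposed to compound for six hours; intended direction is loss of nuclei count meaning fewer cells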
In short: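 Cell count from high-content imaging of Hoechst-labeled nuclei serves as viability/growth readout. Chemicals were applied to MCF-7 cells in eight concentrations for six hours, with fitting in both directions relative to DMSO.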

[2] = ATG_M_06_TRANS: Attagene TRANS-FACTORIAL HepG2 Assay for M06 Transcription Factor (Internal Marker) (AID 2282983); conditions: HepG2 Attagene TRANS M06 internal marker reporter
In short: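 mRNA levels of a reporter transcript, quantified as FAM fluorescence on capillary electrophoresis, served as readout. HepG2 cells expressing exogenous GAL4-chimera reporter constructs were exposed for 24 h. Gain of signal over DMSO was evaluated.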

[3] = molecular target: human RAR-related Orphan Receptor beta (RORb), RORB (gene 6096) (UniProt Q92753); test: ATG_RORb_TRANS: Attagene TRANS-FACTORIAL HepG2 Assay for human RAR-related Orphan Receptor beta (RORb) (AID 2283010)
In short: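 Read-out is reporter mRNA induction, quantified by RT-PCR with fluorescent capillary electrophoresis, 24 h post-dose in transiently transfected HepG2 expressing exogenous NR-Gal4 chimera. Activity fitted upward versus DMSO.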

[4] = ATG_GRE_CIS: Attagene CIS-FACTORIAL HepG2 Assay for human Glucocorticoid Response Elements (GRE) (AID 2282947; active means hit-call score of the fitted dose curve at least 0.9, where 1 is the maximum; inactive means score below 0.9); conditions: HepG2 GRE cis-reporter, Attagene multiplex mRNA; actives raise or lower the signal
In short: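 Reporter transcripts read by RT-PCR with capillary electrophoresis fluorescence after a 24 h chemical exposure of HepG2 cells transiently transfected with multiple cis-element reporter units. Gain or loss fitted against DMSO.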

[5] = ATG_PBREM_CIS: Attagene CIS-FACTORIAL HepG2 Assay for human Phenobarbital-responsive Enhancer Module (PBREM) (AID 2282955; active means hit-call score of the fitted dose curve at least 0.9, where 1 is the maximum; inactive means score below 0.9); conditions: HepG2 PBREM cis-reporter, Attagene multiplexed transcription; actives raise or lower the signal
In short: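 HepG2 cells transiently transfected with multiple cis-regulated reporter units measure endogenous transcription factor activity; 24 h compound exposure. Reporter mRNA quantified by RT-PCR, fluorescent labelling, HpaI digestion and capillary electrophoresis; bidirectional fit versus DMSO.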

[6] = molecular target: Glucocorticoid receptor (Homo sapiens) (UniProt P04150); test: ATG_GR_TRANS: Attagene TRANS-FACTORIAL HepG2 Assay for human Glucocorticoid Receptor (GR) (AID 2282978); conditions: HepG2 Attagene TRANS GR reporter, mRNA transcription;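 further: activators score as hits since higher reporter transcript over DMSO is fitted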
In short: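 HepG2 cells transiently transfected with GAL4-UAS reporter units and exogenous GR-Gal4 chimera, dosed 24 h. Reporter mRNA by RT-PCR, FAM labeling, HpaI digest and capillary electrophoresis; gain-of-signal fit versus DMSO.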

[7] = molecular target: Hepatocyte nuclear factor 4-alpha (Homo sapiens) (UniProt P41235); test: ATG_HNF4a_TRANS: Attagene TRANS-FACTORIAL HepG2 Assay for human Hepatocyte Nuclear Factor 4 alpha (HNF4a) (AID 2282982); conditions: HepG2 HNF4a transactivation reporter, mRNA readout
In short: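 Activity of an exogenous HNF4a–Gal4 fusion scored as induced GAL4-UAS reporter transcripts after 24 h chemical exposure of transfected human HepG2 cells. Read-out via RT-PCR with 6-FAM labelling and capillary electrophoresis; rise over DMSO baseline.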

[8] = ATG_NF_kB_CIS: Attagene CIS-FACTORIAL HepG2 Assay for human Nuclear Factor Kappa B (NF-kB) (AID 2282991; active means hit-call score of the fitted dose curve at least 0.9, where 1 is the maximum; inactive means score below 0.9); conditions: HepG2 Attagene cis-factorial NF-kB reporter mRNA; actives raise or lower the signal
In short: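 HepG2 cells transfected with cis-promoter-driven reporter units, so endogenous transcription factor activity is measured. Reporter mRNA quantified 24 h after dosing by RT-PCR and capillary electrophoresis, with bidirectional fitting against DMSO.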

[9] = molecular target: human Peroxisome Proliferator-activated Receptor delta (PPARd), PPARD (gene 5467) (UniProt Q03181); test: ATG_PPARd_TRANS: Attagene TRANS-FACTORIAL HepG2 Assay for human Peroxisome Proliferator-activated Receptor delta (PPARd) (AID 2283002)
In short: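 Transient HepG2 transfection (multiple GAL4-UAS RTUs, chimeric receptor-Gal4); 24 h dosing; total RNA → oligo(dT) RT → PCR → 6-FAM primer extension → HpaI cut → CE. Positive direction vs DMSO.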

[10] = CCTE_Shafer_MEA_acute_per_network_burst_electrodes_number_mean: CCTE's Neural Acute Assay for Mean Number of Electrodes in a Network Burst, Shafer Lab (AID 2284021; active means hit-call score of the fitted dose curve at least 0.9, where 1 is the maximum; inactive means score below 0.9;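 further: curves fitted for decreases only so hits reduce electrodes per burst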)
In short: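 Rat primary cortical neurons on 48-well MEAs, DIV 13 or 15, were treated at 0.03-40 uM. Spikes were detected at 8x rms noise and recorded at 37 C. The mean electrodes per network burst in a 40 min exposure recording was expressed as percent change from a 40 min baseline.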

[11] = CCTE_Shafer_MEA_acute_network_burst_percentage: CCTE's Neural Acute Assay for Percentage of Network Bursts, Shafer Lab (AID 2284022; active means hit-call score of the fitted dose curve at least 0.9, where 1 is the maximum; inactive means score below 0.9;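 further: curves fitted for loss so actives lower network burst percentage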)
In short: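 Rat primary cortical neuron networks on 48-well MEA plates, DIV 13 or 15, treated acutely with compound (0.03-40 uM, at least three wells). Percent of spikes within network bursts compared between 40-min recordings before and during exposure at 37 C, expressed as percent change.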

[12] = CCTE_Shafer_MEA_acute_cross_correlation_area: CCTE's Neural Acute Assay for Area of Cross Correlation, Shafer Lab (AID 2284024; active means hit-call score of the fitted dose curve at least 0.9, where 1 is the maximum; inactive means score below 0.9;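 further: curves fitted for loss of cross-correlation area so actives lower synchrony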)
In short: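 Rat primary cortical neurons on 48-well MEA, DIV 13 or 15; compounds 0.03-40 uM. Baseline and post-exposure 40 min recordings at 37 C; percent change in area under pooled inter-electrode cross-correlation near zero lag, relative to DMSO.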

[13] = CCTE_Shafer_MEA_acute_cross_correlation_HWHM: CCTE's Neural Acute Assay for Cross Correlation at Half Width at Half Maximum, Shafer Lab (AID 2284026; active means hit-call score of the fitted dose curve at least 0.9, where 1 is the maximum; inactive means score below 0.9;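 further: percent change per well from pre-dose baseline in spike cross-correlogram half width; hits are a decrease in cross-correlogram half width relative to DMSO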)
In short: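 Rat primary cortical neurons on 48-well MEA plates; 40-min baseline and 40-min post-exposure recordings at 37 C on DIV 13 or 15, compounds 0.03-40 uM. Spikes detected at 8x rms noise; percent change in cross-correlogram HWHM per well vs baseline.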

[14] = CCTE_Shafer_MEA_acute_LDH: CCTE's Lactate Dehydrogenase Assay for Cytotoxicity in the Neural Acute Assay, Shafer Lab (AID 2284086);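 further: active means LDH release rises above DMSO vehicle level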
In short: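 LDH released during 40 min compound exposure of primary rat cortical cultures, quantified by absorbance at 490 nm in collected medium. Fitting direction positive versus DMSO vehicle.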

[15] = ACEA_ER_AUC_viability: ACEA Biosciences xCELLigence Real-Time Cell Analysis on Estrogen Receptor Agonism for Viability (AID 2283782);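 further: hit means loss of impedance signal meaning reduced cell growth or viability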
In short: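 Viability endpoint: reduced impedance area under the curve relative to DMSO, recorded by real-time electrode sensing over ~80 h of continuous exposure. Duplicate plates of T47D in hormone-depleted medium; eight concentrations, 1:4 dilutions, 100 uM maximum.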

[16] = molecular target: Bile acid receptor (Homo sapiens) (UniProt Q96RI1); test: ATG_FXR_TRANS: Attagene TRANS-FACTORIAL HepG2 Assay for Farnesoid X Receptor (FXR) (AID 2282979); conditions: HepG2 Attagene TRANS FXR-GAL4 reporter transcription;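 further: hits raise reporter mRNA above DMSO so AC50 marks FXR activation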
In short: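 HepG2 cells were transiently transfected with GAL4-UAS reporters driven by chimeric NR-Gal4 proteins and dosed for 24 h. Reporter mRNA was quantified by RT-PCR, fluorescent labelling, HpaI digestion and capillary electrophoresis, with gain of signal scored versus DMSO.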

[17] = CCTE_Shafer_MEA_acute_AB: CCTE's Alamar Blue Assay for Cytotoxicity in the Neural Acute Assay, Shafer Lab (AID 2284069);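 further: active compounds lower the viability signal compared with DMSO wells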
In short: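 Primary rat cortical neurons on MEA plates, exposed acutely after baseline recording on day 13 or 15 post-plating. Viability by CellTiter Blue resazurin reduction (1:6 reagent dilution), fluorescence 544/590 nm; loss of signal versus DMSO.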

Measured: AC50

Hepatocyte nuclear factor 4-alpha (Homo sapiens), sequence (P41235 whole entry, looked up, the tested form may be a part): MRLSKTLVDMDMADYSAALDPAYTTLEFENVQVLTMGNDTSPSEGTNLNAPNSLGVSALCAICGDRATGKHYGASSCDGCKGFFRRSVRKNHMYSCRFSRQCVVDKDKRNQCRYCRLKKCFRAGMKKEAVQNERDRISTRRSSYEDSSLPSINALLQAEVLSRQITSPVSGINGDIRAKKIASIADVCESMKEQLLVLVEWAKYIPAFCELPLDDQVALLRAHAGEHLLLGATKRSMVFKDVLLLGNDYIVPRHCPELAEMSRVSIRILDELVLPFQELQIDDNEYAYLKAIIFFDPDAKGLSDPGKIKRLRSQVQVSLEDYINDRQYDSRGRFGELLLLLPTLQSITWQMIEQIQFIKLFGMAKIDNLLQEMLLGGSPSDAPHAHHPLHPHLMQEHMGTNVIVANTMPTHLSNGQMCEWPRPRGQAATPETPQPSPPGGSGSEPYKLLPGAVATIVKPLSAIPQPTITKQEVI
human RAR-related Orphan Receptor beta (RORb), RORB (gene 6096), sequence (Q92753 whole entry, looked up, the tested form may be a part): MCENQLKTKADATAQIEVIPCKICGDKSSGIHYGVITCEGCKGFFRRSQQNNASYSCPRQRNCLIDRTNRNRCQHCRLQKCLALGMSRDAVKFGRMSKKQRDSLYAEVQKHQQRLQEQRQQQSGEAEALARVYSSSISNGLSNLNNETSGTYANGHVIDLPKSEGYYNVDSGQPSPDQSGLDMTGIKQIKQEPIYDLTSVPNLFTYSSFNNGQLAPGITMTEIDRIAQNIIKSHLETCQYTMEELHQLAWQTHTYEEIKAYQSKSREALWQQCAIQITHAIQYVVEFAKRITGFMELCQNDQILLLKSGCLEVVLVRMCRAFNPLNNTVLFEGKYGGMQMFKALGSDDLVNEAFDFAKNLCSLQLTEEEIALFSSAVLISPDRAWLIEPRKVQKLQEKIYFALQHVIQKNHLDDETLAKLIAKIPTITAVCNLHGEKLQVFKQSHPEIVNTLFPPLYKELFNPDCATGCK
Bile acid receptor (Homo sapiens), sequence (Q96RI1 whole entry, looked up, the tested form may be a part): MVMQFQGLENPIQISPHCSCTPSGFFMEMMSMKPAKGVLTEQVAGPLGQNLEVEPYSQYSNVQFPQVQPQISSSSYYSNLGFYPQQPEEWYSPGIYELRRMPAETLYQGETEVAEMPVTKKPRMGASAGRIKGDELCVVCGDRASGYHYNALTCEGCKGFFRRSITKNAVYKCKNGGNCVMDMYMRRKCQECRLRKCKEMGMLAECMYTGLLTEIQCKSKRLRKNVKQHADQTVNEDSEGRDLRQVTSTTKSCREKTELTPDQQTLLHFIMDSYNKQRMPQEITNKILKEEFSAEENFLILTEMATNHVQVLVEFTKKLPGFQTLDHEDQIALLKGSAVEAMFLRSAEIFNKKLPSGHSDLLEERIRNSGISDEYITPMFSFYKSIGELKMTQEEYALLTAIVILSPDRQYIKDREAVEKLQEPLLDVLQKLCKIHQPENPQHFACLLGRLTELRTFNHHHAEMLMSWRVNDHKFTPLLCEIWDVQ
Glucocorticoid receptor (Homo sapiens), sequence (P04150 whole entry, looked up, the tested form may be a part): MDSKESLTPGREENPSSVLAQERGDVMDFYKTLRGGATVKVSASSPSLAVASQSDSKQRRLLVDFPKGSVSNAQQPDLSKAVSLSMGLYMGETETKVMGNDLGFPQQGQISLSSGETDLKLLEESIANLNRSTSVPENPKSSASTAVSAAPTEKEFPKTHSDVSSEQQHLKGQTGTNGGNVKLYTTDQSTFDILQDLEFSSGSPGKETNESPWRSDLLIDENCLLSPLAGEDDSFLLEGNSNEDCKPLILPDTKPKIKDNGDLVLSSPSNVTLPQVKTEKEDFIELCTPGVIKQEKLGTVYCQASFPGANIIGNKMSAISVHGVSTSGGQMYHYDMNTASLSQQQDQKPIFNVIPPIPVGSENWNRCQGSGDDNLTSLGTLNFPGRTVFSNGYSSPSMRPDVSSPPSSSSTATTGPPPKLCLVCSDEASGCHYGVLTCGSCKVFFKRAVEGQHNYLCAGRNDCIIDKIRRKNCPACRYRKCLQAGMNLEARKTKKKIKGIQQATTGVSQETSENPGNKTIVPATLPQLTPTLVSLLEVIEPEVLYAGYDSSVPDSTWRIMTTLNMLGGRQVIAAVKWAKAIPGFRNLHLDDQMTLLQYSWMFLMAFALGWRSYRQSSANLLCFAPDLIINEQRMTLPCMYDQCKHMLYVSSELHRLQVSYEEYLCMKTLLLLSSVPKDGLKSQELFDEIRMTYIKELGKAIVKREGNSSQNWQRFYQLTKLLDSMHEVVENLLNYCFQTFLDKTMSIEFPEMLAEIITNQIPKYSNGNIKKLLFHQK
human Peroxisome Proliferator-activated Receptor delta (PPARd), PPARD (gene 5467), sequence (Q03181 whole entry, looked up, the tested form may be a part): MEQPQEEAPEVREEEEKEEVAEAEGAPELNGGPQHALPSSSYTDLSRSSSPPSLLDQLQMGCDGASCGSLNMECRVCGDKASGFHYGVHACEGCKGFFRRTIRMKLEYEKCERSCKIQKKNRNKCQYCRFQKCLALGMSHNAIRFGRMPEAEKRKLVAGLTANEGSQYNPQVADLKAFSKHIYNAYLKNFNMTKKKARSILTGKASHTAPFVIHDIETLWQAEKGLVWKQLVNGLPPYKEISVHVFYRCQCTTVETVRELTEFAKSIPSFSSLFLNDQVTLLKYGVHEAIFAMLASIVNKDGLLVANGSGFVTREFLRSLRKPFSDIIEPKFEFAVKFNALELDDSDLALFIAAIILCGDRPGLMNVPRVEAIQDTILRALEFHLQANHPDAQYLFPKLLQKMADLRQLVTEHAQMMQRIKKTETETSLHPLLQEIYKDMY

CCCCC(CC)COC(=O)C=Cc1ccc(OC)cc1 (stereo not drawn)
inactive: [1]

CC1=NN(c2cc(Cl)c(S(=O)(=O)O)cc2Cl)C(=O)C1N=Nc1ccc(S(=O)(=O)O)cc1 (stereo not drawn)
inactive: [2] | [3]

O=C(O)/C=C\C(=O)O
inactive: [4] | [5] | [6] | [7] | [2] | [8] | [9] | [3] | [1]

COc1cc(CNC(=O)CCCC/C=C/C(C)C)ccc1O
active: [13] 5.46 µM
inactive: [10] | [11] | [12] | [14]

CC(C)(C)C(=O)C(=O)O
inactive: [15]

CC(C)(C)NC(=O)[C@@H]1CN(Cc2cccnc2)CCN1C[C@@H](O)C[C@@H](Cc1ccccc1)C(=O)N[C@H]1c2ccccc2C[C@H]1O
active: [6] 13.4 µM
inactive: [4] | [5] | [16] | [9]

Clc1ccccn1
inactive: [16] | [7] | [8] | [15] | [1]

COc1ccccc1Oc1c(NS(=O)(=O)c2ccc(C(C)(C)C)cc2)nc(-c2ncccn2)nc1OCCO
inactive: [10] | [11] | [12] | [13] | [17]
